# High-throughput results deposited in PubChem BioAssay by Johns Hopkins Ion Channel Center.
# KCNQ2 enhance: enhances the rat KCNQ2 potassium channel; O88943; CHO-K1 KCNQ2, FluxOR thallium flux fluorescence; stronger effect = higher value; B-score at 10 µM; 310,000 compounds, 0.54% hits;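 active = fluorescence ratio B-score at least 3 SD of library B-scores, with initial fluorescence B-score within 3 of them, cut at about 5.3 in these data; same plate scores as AID 2156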;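 note: B-score of peak minus minimum over baseline fluorescence ratio after K+ and Tl+ stimulus; positive B-score means potentiation of KCNQ2 with more thallium influx and brighter signal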
# KCNQ2 block: KCNQ2 (rat) channel inhibition | O88943 | 310,000 compounds, 1.1% hits | B-score at 10 µM | CHO-K1 KCNQ2, FluxOR thallium flux, 20 min; stronger effect = lower value;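 active = fluorescence ratio B-score at most minus 3 library SDs, with starting brightness B-score within 2 library SDs, cut at about -5.5 in these data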
# Kir21 confirm: confirmation of mouse Kir2.1 potassium channel inhibitors | shares compounds with KCNQ2 enhance | Kir2.1-expressing cells, FluxOR thallium flux fluorescence; stronger effect = lower value | Tl flux remaining, % of negative control (stronger effect = lower value), % at 10 µM | 2,300 compounds, 41% hits | AID 2032;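 active = Primary-screen hit whose thallium flux fell at least 3 control SD below untreated wells in both duplicates, with normal baseline fluorescence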;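 note: 0% = blank wells without stimulus and 100% = stimulated no-compound controls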
# Target sequence (P35561 whole entry, looked up): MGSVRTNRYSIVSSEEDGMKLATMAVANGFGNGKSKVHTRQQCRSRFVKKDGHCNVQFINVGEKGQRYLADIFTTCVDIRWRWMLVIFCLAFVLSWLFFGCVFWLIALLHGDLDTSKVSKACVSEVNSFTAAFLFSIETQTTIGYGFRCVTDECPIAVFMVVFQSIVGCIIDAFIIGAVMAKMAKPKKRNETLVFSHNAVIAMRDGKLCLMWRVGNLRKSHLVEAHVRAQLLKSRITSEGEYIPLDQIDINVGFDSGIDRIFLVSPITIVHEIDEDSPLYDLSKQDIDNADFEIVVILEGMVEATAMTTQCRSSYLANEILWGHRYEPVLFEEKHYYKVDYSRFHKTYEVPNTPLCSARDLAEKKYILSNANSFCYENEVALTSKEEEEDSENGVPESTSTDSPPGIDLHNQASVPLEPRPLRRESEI
# HEK293 Tl flux: parental HEK293 activity in Kir2.1 inhibitor counter-screen; AID 2105; 2,300 compounds, 19% hits; parental HEK293 cells, FluxOR thallium flux fluorescence; 0% = unstimulated blank wells; shares compounds with KCNQ2 enhance; FluxOR signal as % of negative control (100 = no effect), % at 10 µM;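 active = dye signal at least 3 control SD above or below untreated wells in both duplicates, raw fluorescence within 3, either direction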;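 note: percent is based on the flux ratio of peak minus minimum fluorescence over baseline F0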
# CHO-K1 Tl ctr: alters thallium flux in parental CHO-K1 cells, KCNQ2 counter-screen. activity increase over 3SD of controls, % at 10 µM. 1,200 compounds, 43% hits. shares compounds with KCNQ2 enhance. FluxOR thallium flux fluorescence; zero = vehicle mean+3SD, 100% = vehicle-minus-blank window. AID 2282;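 active = signal rise of at least 3 SD above the untreated control mean, in both duplicate wells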;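 note: counter screen of KCNQ2 potentiator hits so any rise reflects channel-independent effects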
# KCNQ1 sel pot: selectivity of KCNQ2 potentiators: effect on human KCNQ1; shares compounds with KCNQ2 enhance; CHO KCNQ1 stable, FluxOR thallium flux fluorescence; beyond 3SD, as % of vehicle-control signal; activation over 3SD threshold, % at 10 µM; 1,200 compounds, 28% hits;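 active = fluorescence ratio rise of at least 3 SD of vehicle wells above their mean, in both replicate wells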;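 note: 0% = vehicle mean plus 3 SD and 100% = vehicle minus unstimulated blank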
# KCNQ2 pot confirm: confirmation of rat KCNQ2 potassium channel potentiators. shares compounds with KCNQ2 enhance. CHO-KCNQ2 cells, FluxOR thallium flux fluorescence. potentiation, less the hit threshold, % at 10 µM. 1,200 compounds, 68% hits;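 active = fluorescence ratio rising 3 SD or more over the vehicle control mean in both replicates, plus primary screen hit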;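 note: peak minus minimum thallium fluorescence divided by baseline after K/Tl stimulus; 0% = vehicle mean plus 3 SD and 100% = vehicle minus unstimulated blank difference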
# Kir21 spec: selectivity of KCNQ2 potentiators: effect on mouse Kir2.1 | shares compounds with KCNQ2 enhance | HEK293 Kir2.1, FluxOR thallium flux fluorescence | activity over 3SD threshold, % at 10 µM | 1,200 compounds, 2% hits;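 active = fluorescence ratio rise of at least 3 SD above the vehicle-control mean, seen in both replicates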;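 note: 0% = vehicle mean plus 3 SD and 100% = vehicle minus no-stimulus blank window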
# KCNQ2 W236L pot: potentiates the retigabine-insensitive rat KCNQ2 W236L mutant channel. shares compounds with KCNQ2 enhance. CHO KCNQ2-W236L, automated patch clamp current. current increase over 3SD of negative controls (%), stronger effect = higher value, % at 25 µM. 940 compounds, 10% hits. AID 2558;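 active = current increase at least 3 SD of the untreated controls above them in both duplicate recordings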
# * marks the source's active call; other numbers are inactive results; i = inactive; / = no result shown. Shown are actives, neighbours in structure and some others; about 1.6% of the full set was active somewhere.
SMILES,KCNQ2 enhance,KCNQ2 block,Kir21 confirm,HEK293 Tl flux,others
O=C(O)CCSc1ncnc2sc(-c3ccccc3)cc12,9.55*,i,i,197.5%*,CHO-K1 Tl ctr=16.8*;KCNQ1 sel pot=3.1*;KCNQ2 pot confirm=33.2*;Kir21 spec=-21.0;KCNQ2 W236L pot=16.4%*
Cc1cccn2c(=O)c3cc(S(=O)(=O)c4ccc(Br)cc4)c(=N)n(C4CCCC4)c3nc12,0.14,i,i,i,
CCOc1ccc2nc(NC(=O)CN3C(=O)NC4(CCCC4)C3=O)sc2c1,1.18,i,/,/,
C/C(=C/c1ccccc1)C(=O)N1CCN(c2ccccc2F)CC1,/,i,/,/,
Cc1ccc(NC(=S)NC(=O)c2ccc(-c3ccc(Cl)cc3)o2)c(O)c1,1.08,i,/,/,
O=c1[nH]sc2ccccc12,6.74*,i,i,i,CHO-K1 Tl ctr=8.6*;KCNQ1 sel pot=-9.5;KCNQ2 pot confirm=-8.1;Kir21 spec=-44.8;KCNQ2 W236L pot=i
NC(=O)c1ccc(NC(=O)COC(=O)C2(c3ccccc3F)CCCC2)cc1,1.85,i,/,/,
COc1ccc(OC)c(C(C)NC(=O)Nc2cccc(C(C)=O)c2)c1 (stereo not given),1.01,i,/,/,
COc1cc(-c2cc(C(=O)Nc3nc4ccccc4s3)c3ccccc3n2)cc(OC)c1OC,/,i,/,/,
Cc1cc(C(=O)OCC(=O)Nc2ccccc2)c(C)o1,1.45,i,/,/,
COc1cccc(/C=N/NC(=O)CSc2nnc(C)n2-c2ccccc2)c1O,/,i,/,/,
Cc1[nH]c2ccccc2c1C(=O)C(C)OC(=O)c1ccc(Cl)nc1 (stereo not given),/,i,/,/,
Cc1cc(C)n(-c2ccc(C(=O)NCc3ccc(F)cc3)cc2)n1,1.12,i,22.0%*,i,
CCCCCCOC(=O)C[N+](C)(C)CCOC1CC2CCC1(C)C2(C)C (stereo not given),/,i,24.5%*,i,
COc1ccc(CN2CCN(Cc3cc4ccccc4o3)CC2CCO)c(F)c1 (stereo not given),/,i,/,/,
CCN(Cc1ccccc1)Cc1ccc(OCc2ccccc2)c(OC)c1,/,i,/,/,
O=C(NC(Cc1ccccc1)c1ccc2c(c1)OCCCO2)c1ccccc1F (stereo not given),/,i,/,/,
CCN(CC)CC(=O)NC12CC3CC(CC(C3)C1)C2,/,i,/,/,
Cc1ccc(-n2ncc3c2CC(C)(C)CC3NC(=O)CCc2ccc(=O)[nH]n2)cc1 (stereo not given),0.49,i,/,/,
COc1cc(N/N=C/c2ccc(N(C)C)cc2)ncn1,/,i,/,/,
Cc1oc2c(CN3CCCCC3)c(O)ccc2c(=O)c1-c1ccc(Cl)cc1,/,i,/,/,
COc1cc2nc(Nc3ccc(F)cc3)nc(N)c2cc1OC,0.07,i,41.5%*,i,
Cc1cc(C(=O)OCC(=O)Nc2ccc(F)cc2)c(C)o1,5.67*,i,i,i,CHO-K1 Tl ctr=73.7*;KCNQ1 sel pot=-10.0;KCNQ2 pot confirm=-2.7;Kir21 spec=-34.4;KCNQ2 W236L pot=i
CCCCCCCCCn1c2c(c(=N)c3c1CCC3)CCCC2,18.9*,i,9.0%*,i,CHO-K1 Tl ctr=39.0*;KCNQ1 sel pot=-3.6;KCNQ2 pot confirm=-87.6;Kir21 spec=-114.5;KCNQ2 W236L pot=i
COc1cccc(C(C(=O)NC(C)(C)C)N(C(=O)CCC(=O)Nc2cc(C)on2)c2ccc3c(c2)OCCO3)c1OC (stereo not given),/,i,/,/,
SMILES,KCNQ2 enhance,KCNQ2 block,Kir21 confirm,HEK293 Tl flux,others
CC(=O)Nc1cc2nc(C)n(Cc3ccc([N+](=O)[O-])cc3)c2nc1C,/,i,/,/,
Cc1ccc(O)c(NC(=S)NC(=O)Cc2ccc(Cl)cc2)c1,7.03*,i,i,i,CHO-K1 Tl ctr=0.0*;KCNQ1 sel pot=-13.9;KCNQ2 pot confirm=-21.5;Kir21 spec=-43.9
CCc1ccccc1N(C)S(=O)(=O)c1ccc(-c2cc(C)no2)s1,/,i,/,/,
COc1ccc(C(=O)N=c2sc3c(C)ccc(OC)c3n2C)cc1,/,i,/,/,
Cc1ccc(N/C(N)=N/c2nc(C)cc(C)n2)cc1,0.74,i,/,/,
COc1cccc2c1CCc1c-2nc2ccccc2c1C(=O)O,0.66,i,/,/,
Cc1ccc(NC(=O)N(Cc2cccnc2)Cc2ccco2)cc1C,/,i,/,/,
COc1cccc(/C=C/C(=O)OCC(=O)N2CCN(S(=O)(=O)c3ccc(Cl)cc3)CC2)c1,2.05,i,/,/,
Cc1ccc(N=Nc2ccc(O)c3ncccc23)cc1C,2.79,i,/,/,
CN1c2ccccc2C(C)(C)C12C=Nc1c(cc(N3CCOCC3)c3ccccc13)O2 (stereo not given),/,i,/,/,
CC1(CCC(=O)N2CCCC(Nc3ccc(F)cc3)C2)CC1 (stereo not given),/,i,51.0%*,i,
O=C(Nc1ccccc1Cl)c1ccc(=O)[nH]n1,/,i,/,/,
COc1cc(C(=O)NNc2nc3cc4c(cc3s2)OCO4)cc(OC)c1OC,11.8*,i,i,i,CHO-K1 Tl ctr=-3.9;KCNQ1 sel pot=-40.6;KCNQ2 pot confirm=-9.2;Kir21 spec=-33.2
S=C(NCC1CCCO1)N1CCN(c2nc(-c3ccc(Cl)cc3)cs2)CC1 (stereo not given),/,i,i,i,
O=c1oc(Cc2ccccc2)nc2ccccc12,/,i,/,/,
CC(=O)Nc1ccc(S(=O)(=O)NCc2ccc3[nH]c(C)cc3c2)cc1,5.4*,i,i,i,CHO-K1 Tl ctr=3.8*;KCNQ1 sel pot=-5.5;KCNQ2 pot confirm=-18.1;Kir21 spec=-35.6
Cc1ccc(N(CC(O)Cn2c3ccccc3c3ccccc32)S(C)(=O)=O)cc1 (stereo not given),/,i,/,/,
CCOc1ccc(C(=O)Nc2ncccc2Cl)cc1,1.23,i,/,/,
CCN(CCCNC(=O)COc1cc(=O)n(C)c2ccccc12)c1cccc(C)c1,/,i,60.0%*,i,
CCN(CCCn1c(=S)[nH]c2ncccc2c1=O)c1ccccc1,19.5*,i,i,i,CHO-K1 Tl ctr=-19.5;KCNQ1 sel pot=-38.8;KCNQ2 pot confirm=14.4*;Kir21 spec=-25.2;KCNQ2 W236L pot=i
Cc1ccc(S(=O)(=O)n2cccc2C)cc1,0.81,i,/,/,
Cc1nc(OCC(=O)c2ccc(Cl)cc2)c(C#N)c2c1COC(C)(C)C2,0.81,i,/,/,
CCN(Cc1ccccc1)CC(O)COC(c1ccc(OC)cc1)c1ccc(OC)cc1 (stereo not given),/,i,65.5%*,i,
COc1cccc(NC(=O)NC(C)C2CC3CCC2C3)c1 (stereo not given),12.2*,i,i,i,CHO-K1 Tl ctr=-28.9;KCNQ1 sel pot=-11.7;KCNQ2 pot confirm=-0.2;Kir21 spec=-29.8;KCNQ2 W236L pot=i
CN(Cc1ccc(C#CCCO)cc1)CC1CCCN(CCc2ccc(Cl)cc2)C1 (stereo not given),/,i,40.0%*,i,
Cn1cc(/C=C(\NC(=O)c2ccccc2Cl)C(=O)NCCCn2ccnc2)c2ccccc21,0.21,i,/,/,
COCCn1c(=S)[nH]c2cc(C(=O)N3CC(C)CC(C)C3)ccc2c1=O (stereo not given),0.31,i,/,/,
Cc1cc(C)n(/N=C/c2cc(Cl)cc(Cl)c2O)c(=O)c1,9.78*,i,i,i,CHO-K1 Tl ctr=-13.9;KCNQ1 sel pot=39.2*;KCNQ2 pot confirm=-13.0;Kir21 spec=-41.5
CCOC(=O)c1ccc(S(=O)(=O)N2CC(=O)Nc3ccccc32)cc1,/,i,/,/,
CCC(C)(C)C1CCc2c(sc(NC(=O)c3ccccc3C(=O)O)c2C#N)C1 (stereo not given),8.34*,i,i,151.0%*,CHO-K1 Tl ctr=-0.5;KCNQ1 sel pot=-21.4;KCNQ2 pot confirm=15.6*;Kir21 spec=-19.4;KCNQ2 W236L pot=i
